From PubChem BioAssay
Records with an inconclusive call do not appear. The source made the active and inactive calls.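 How the source made its calls, unless noted: active means GFP signal, as percent of the solvent control, above the screen mean plus 3 SD, about 149; inconclusive means no reading because the compound's own fluorescence upset strain identification; inactive means the rest.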

Columns and labels:
[1] = rapamycin-like changes in RPL19A-GFP expression – cell-based, S. cerevisiae, multiplex flow cytometry, primary screen (AID 1862; in the data active means percent of DMSO control GFP below about 86%;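 further: lower values mimic rapamycin by blocking the RPL19A rise seen in DMSO cells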); settings: S. cerevisiae RPL19A-GFP strain, flow cytometry fluorescence, 3 h; at 10 µM; stronger effect = lower value
[2] = TOR pathway GLN3 branch reporter MEP2-GFP changes – S. cerevisiae, multiplex flow cytometry, primary screen (AID 1867;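 active means GFP response, as percent of the DMSO control, above the screen-wide mean plus 3 SD, about 139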;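 further: median GFP channel fluorescence of barcode-gated MEP2-GFP cells measured by flow cytometry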); settings: S. cerevisiae MEP2-GFP strain, 3 h, at 10 µM, stronger effect = higher value, 100% means same as DMSO wells
[3] = TOR pathway RTG branch CIT2 reporter changes – S. cerevisiae, GFP fusion, multiplex flow cytometry, primary screen (AID 1870;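 active means percent response above a set limit, the screen-wide mean plus 3 SD, cut at about 130% in these data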;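 further: barcoded CIT2-GFP strain pooled with four other GFP strains with rapamycin as positive control; median GFP fluorescence per well over plate mean of DMSO wells so 100% = DMSO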); settings: S. cerevisiae CIT2-GFP expression, 3 h, at 10 µM, stronger effect = higher value
[4] = TOR pathway LAP4-GFP level changes – S. cerevisiae, multiplex flow cytometry, primary screen (AID 1873); settings: S. cerevisiae LAP4-GFP expression, 3 h, at 10 µM, stronger effect = higher value
[5] = yeast AGP1-GFP level changes, GLN3 branch – cell-based, multiplex flow cytometry, S. cerevisiae, primary screen (AID 1887;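 active means GFP signal above the screen-wide mean plus 3 SD, that is over about 124.5% of the solvent control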;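 further: AGP1-GFP fusion strain of S. cerevisiae within a five-strain barcoded multiplex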); settings: 3 h, at 10 µM, stronger effect = higher value
[6] = reduced mouse 2C T cell binding to pMHC/ICAM-1 vesicles – MLPCN validation set, flow cytometry, LFA-1/ICAM-1 modulator project, pilot screen (AID 2523;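 active means response below a set limit, under 55% cells CD8-positive and vesicle-bound, and CD8 cells' 90th-percentile brightness under 279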;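 on vesicle binding response: mean PE anti-B7-1 fluorescence of CD8+ cells relative to row control; 100% = QL9-loaded vesicles with DMSO vehicle in the same plate row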); settings: 2C mouse CD8+ T cells, at 7 µM, stronger effect = lower value; double positive events: measured here: CD8+/vesicle+ event percentage
[7] = target: Integrin beta-1 (Homo sapiens) + Integrin alpha-4 (Homo sapiens) (UniProt P13612+P05556); test: alpha4beta1 integrin LIBS antibody binding reduction – U937 cells, HUTS-21 mAb, flow cytometry, validation set, VLA-4 allosteric modulator project, pilot screen (AID 2674;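 active means inhibition above 50%, about 3 SD of the validation set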;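 further: antibody binding induced by the VLA-4 ligand LDV present at three times its Kd; 0% = LDV ligand with antibody and no compound and 100% = antibody without LDV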); settings: HUTS-21 LIBS mAb binding, at 6.7 µM, stronger effect = higher value, binding induced by LDV ligand
[8] = calorie-restriction mimetic ROS inhibitors, yeast – validation compound set, pilot screen (AID 2706;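 active means superoxide response below 65% of plate, a cut near 3 SD across the whole screen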;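 further: yeast exposed to compound for one week at 30 degrees C before staining; 100% = mean of all compound wells on the same plate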); settings: S. cerevisiae aging, superoxide DHE fluorescence; at 10 µM; stronger effect = lower value
[9] = target: Beta-adrenergic receptor kinase 1 (Homo sapiens) (UniProt P25098); test: GRK2 binders displacing RNA aptamer, biochemical, validation, human GRK2, bead flow cytometry (AID 488806;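 active means aptamer binding inhibition above 30%, about 3 SD of noise from non-fluorescent compounds; inactive means inhibition at or below 30%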); settings: bead-bound GRK2, FAM-aptamer displacement, at 10 µM, stronger effect = higher value
[10] = target: Beta-2 adrenergic receptor (Homo sapiens) (UniProt P07550); test: agonist-induced loss of surface beta2AR – cell-based, FAP fluorogen, flow cytometry, validation set, pilot screen (AID 504459;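 active means percent response above 42, roughly 3 SD of non-fluorescent test compounds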;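 further: agonist-driven loss of surface beta2AR via internalization measured by FAP dye flow cytometry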); settings: Am2.2-beta2AR cells, at 10 µM, stronger effect = higher value
[11] = target: AP-2 complex subunit beta (Homo sapiens) (UniProt P63010); test: beta-arrestin/AP2 interaction blockers – biochemical, validation set, GST-AP2 beads, flow cytometry, pilot screen (AID 504541;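 active means inhibition above 54%, about 3 SD of non-fluorescent compounds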;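 further: AP2 carries R879A mutation and is captured from E. coli lysate; bead-bound FITC arrestin peptide fluorescence measuring arrestin peptide binding to AP2; 0% = DMSO wells and 100% = excess unlabeled arrestin peptide control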); settings: FITC arrestin peptide, at 10 µM, stronger effect = higher value, AP2 beta2 appendage fragment, R879A mutant
[12] = cytosolic pH regulators acting via V-ATPase – S. cerevisiae, pHLuorin, HTS validation (AID 504600; in the data active means response above about 15%;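 further: plate controls were DMSO for no effect and reference compound for full effect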); settings: V-ATPase proton transport, at 10 µM, stronger effect = higher value
[13] = system: anti-desmoglein-3 scFv antibody binding to human DSG3; test: blockers of pathogenic pemphigus antibody–desmoglein-3 binding – biochemical, validation compound set, bead-based, flow cytometry, pilot screen (AID 588368;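 active means binding below the plate cutoff, the plate median minus 3 SD, with a reading above zero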;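 further: signal is the median channel fluorescence of bead-bound GFP antibody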); settings: Protein G beads, DSG3-Fc, scFv-GFP binding, at 10 µM, stronger effect = lower value
[14] = Nile Red efflux blockade in pump-expressing yeast – validation compound set, multiplex, phenotypic, pilot screen (AID 588506;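 active means efflux inhibition above 0.42, the validation set average plus 4 SD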;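 further: Nile Red retained in cells so higher fluorescence means more efflux inhibition; 0 = negative control wells and 1 = enniatin B 25 µM full block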); settings: S. cerevisiae pump-expressing triplex, Nile Red efflux flow cytometry; at 10 µM; stronger effect = higher value; the pumps come from Candida albicans
[15] = target: ATP-binding cassette sub-family B member 6 (Homo sapiens) (UniProt Q9NP58); test: blockers of ABCB6-driven porphyrin uptake – K562-ABCB6 cells, flow cytometry, validation set, pilot screen (AID 588550;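 active means inhibition above the screen-wide mean plus 3 SD, about 51%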;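 further: 0% = DMSO wells and 100% = benzethonium chloride 70 µM positive control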); settings: K562-ABCB6 porphyrin accumulation, 1 h, at 10 µM, stronger effect = higher value
[16] = AML differentiation inducers, ER-HoxA9 marrow cells – cell-based, GFP/MAC1 double positive, flow cytometry, validation set, primary screen (AID 588685;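 active means differentiation response of at least 50%, scaled between solvent and reference control, from cells with both markers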;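 further: compound exposure lasts four days before antibody staining and flow analysis; 0% = DMSO wells and 100% = 5 µM fulvestrant positive control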); settings: stronger effect = higher value, normalized: vehicle 0, fulvestrant 100

Sequence of AP-2 complex subunit beta (Homo sapiens) (P63010 whole entry, looked up, the tested form may be a part, one chain of several): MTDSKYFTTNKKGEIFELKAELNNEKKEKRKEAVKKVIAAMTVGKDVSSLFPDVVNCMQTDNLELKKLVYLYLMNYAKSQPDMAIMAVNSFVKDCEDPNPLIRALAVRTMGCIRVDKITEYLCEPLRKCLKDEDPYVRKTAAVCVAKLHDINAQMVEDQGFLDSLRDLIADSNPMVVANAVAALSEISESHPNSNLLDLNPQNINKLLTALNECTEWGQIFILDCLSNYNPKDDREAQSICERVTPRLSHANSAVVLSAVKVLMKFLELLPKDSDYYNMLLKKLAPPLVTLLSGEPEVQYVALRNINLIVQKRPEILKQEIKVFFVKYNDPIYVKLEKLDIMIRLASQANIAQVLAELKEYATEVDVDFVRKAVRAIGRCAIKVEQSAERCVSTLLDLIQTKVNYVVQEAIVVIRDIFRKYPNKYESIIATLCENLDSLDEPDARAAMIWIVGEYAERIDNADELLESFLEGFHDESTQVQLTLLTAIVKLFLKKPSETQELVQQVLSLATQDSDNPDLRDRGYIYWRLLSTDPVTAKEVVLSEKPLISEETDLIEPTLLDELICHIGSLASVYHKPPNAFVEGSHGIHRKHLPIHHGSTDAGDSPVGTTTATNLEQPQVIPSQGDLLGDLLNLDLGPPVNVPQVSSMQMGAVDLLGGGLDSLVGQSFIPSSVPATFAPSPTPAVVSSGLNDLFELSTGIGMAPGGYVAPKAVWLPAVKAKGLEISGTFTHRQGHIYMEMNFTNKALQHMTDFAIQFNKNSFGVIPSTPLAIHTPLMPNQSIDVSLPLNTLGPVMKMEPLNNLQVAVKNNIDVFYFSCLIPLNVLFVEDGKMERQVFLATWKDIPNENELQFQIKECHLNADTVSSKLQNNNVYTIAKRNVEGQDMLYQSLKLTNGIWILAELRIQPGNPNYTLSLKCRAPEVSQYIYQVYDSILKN
Sequence of Beta-2 adrenergic receptor (Homo sapiens) (P07550 whole entry, looked up): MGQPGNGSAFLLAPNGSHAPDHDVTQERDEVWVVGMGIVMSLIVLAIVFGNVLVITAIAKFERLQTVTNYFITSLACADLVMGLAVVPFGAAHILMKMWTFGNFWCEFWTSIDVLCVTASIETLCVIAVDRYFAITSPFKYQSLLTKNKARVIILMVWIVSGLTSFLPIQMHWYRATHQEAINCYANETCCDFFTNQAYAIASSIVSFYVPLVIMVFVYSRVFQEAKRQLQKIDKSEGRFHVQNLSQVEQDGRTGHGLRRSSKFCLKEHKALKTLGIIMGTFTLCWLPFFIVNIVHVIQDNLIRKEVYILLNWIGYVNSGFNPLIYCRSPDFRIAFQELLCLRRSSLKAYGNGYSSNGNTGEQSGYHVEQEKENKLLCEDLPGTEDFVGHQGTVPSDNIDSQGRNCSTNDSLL
Sequence of Beta-adrenergic receptor kinase 1 (Homo sapiens) (P25098 whole entry, looked up): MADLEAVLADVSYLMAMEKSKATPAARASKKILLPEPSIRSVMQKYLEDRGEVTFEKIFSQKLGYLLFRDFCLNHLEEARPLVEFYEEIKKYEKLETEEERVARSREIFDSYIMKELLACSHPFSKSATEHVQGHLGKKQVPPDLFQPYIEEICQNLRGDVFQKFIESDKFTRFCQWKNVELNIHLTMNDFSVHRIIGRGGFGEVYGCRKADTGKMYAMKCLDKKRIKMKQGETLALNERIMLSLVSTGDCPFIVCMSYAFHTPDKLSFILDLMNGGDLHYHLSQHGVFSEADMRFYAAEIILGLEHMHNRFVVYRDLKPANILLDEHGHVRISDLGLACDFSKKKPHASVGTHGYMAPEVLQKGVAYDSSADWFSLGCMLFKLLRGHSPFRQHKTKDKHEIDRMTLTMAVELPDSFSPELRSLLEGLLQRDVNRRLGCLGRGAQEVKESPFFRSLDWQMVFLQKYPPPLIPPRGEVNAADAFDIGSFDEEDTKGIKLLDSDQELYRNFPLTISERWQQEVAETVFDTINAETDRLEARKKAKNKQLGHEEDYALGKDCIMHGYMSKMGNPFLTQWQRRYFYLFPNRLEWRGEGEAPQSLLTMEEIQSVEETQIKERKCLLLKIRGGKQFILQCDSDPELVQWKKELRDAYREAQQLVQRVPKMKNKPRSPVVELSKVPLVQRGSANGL
Sequence of ATP-binding cassette sub-family B member 6 (Homo sapiens) (Q9NP58 whole entry, looked up): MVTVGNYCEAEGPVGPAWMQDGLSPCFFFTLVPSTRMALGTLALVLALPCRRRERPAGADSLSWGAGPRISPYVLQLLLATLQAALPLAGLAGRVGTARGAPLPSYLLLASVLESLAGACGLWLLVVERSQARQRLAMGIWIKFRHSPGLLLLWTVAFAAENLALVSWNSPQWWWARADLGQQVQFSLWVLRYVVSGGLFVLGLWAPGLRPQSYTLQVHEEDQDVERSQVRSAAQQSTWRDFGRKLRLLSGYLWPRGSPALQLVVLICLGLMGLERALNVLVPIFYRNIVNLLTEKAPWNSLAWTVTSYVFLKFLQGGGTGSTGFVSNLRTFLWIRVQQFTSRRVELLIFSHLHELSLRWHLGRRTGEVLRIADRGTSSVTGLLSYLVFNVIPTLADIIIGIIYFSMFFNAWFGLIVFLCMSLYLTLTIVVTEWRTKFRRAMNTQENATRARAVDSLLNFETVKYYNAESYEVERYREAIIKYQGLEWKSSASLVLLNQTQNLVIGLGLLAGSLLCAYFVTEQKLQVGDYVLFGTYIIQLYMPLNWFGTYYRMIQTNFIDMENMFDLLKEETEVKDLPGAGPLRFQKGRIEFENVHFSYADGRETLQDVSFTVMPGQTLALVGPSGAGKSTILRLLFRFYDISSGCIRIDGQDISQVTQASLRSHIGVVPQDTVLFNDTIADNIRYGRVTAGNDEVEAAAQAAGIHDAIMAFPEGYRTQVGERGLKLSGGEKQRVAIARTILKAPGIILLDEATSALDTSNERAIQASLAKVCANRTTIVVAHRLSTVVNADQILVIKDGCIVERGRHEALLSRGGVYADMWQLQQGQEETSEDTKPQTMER
Sequence of Integrin beta-1 (Homo sapiens) + Integrin alpha-4 (Homo sapiens) (P05556 whole entry, looked up): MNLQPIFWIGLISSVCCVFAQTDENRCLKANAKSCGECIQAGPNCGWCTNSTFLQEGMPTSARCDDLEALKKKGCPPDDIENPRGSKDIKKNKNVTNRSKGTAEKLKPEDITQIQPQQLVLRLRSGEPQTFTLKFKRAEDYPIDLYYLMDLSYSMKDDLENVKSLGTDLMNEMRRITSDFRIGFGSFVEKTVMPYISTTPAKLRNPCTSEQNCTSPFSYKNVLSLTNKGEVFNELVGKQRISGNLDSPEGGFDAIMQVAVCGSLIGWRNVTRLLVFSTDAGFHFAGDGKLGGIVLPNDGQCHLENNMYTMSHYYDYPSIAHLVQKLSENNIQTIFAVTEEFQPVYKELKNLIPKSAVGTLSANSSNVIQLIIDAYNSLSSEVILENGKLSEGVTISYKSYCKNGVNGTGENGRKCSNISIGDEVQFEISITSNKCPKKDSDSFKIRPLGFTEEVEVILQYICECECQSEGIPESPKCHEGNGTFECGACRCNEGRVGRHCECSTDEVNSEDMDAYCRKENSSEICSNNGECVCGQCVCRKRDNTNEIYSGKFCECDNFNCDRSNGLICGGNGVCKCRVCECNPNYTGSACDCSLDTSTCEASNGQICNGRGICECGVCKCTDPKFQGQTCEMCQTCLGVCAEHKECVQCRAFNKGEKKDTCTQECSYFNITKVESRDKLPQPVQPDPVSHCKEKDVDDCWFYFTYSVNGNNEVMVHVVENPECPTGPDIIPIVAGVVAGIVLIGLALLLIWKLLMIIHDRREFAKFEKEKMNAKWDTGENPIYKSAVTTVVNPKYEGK
Sequence of Integrin beta-1 (Homo sapiens) + Integrin alpha-4 (Homo sapiens) (P13612 whole entry, looked up): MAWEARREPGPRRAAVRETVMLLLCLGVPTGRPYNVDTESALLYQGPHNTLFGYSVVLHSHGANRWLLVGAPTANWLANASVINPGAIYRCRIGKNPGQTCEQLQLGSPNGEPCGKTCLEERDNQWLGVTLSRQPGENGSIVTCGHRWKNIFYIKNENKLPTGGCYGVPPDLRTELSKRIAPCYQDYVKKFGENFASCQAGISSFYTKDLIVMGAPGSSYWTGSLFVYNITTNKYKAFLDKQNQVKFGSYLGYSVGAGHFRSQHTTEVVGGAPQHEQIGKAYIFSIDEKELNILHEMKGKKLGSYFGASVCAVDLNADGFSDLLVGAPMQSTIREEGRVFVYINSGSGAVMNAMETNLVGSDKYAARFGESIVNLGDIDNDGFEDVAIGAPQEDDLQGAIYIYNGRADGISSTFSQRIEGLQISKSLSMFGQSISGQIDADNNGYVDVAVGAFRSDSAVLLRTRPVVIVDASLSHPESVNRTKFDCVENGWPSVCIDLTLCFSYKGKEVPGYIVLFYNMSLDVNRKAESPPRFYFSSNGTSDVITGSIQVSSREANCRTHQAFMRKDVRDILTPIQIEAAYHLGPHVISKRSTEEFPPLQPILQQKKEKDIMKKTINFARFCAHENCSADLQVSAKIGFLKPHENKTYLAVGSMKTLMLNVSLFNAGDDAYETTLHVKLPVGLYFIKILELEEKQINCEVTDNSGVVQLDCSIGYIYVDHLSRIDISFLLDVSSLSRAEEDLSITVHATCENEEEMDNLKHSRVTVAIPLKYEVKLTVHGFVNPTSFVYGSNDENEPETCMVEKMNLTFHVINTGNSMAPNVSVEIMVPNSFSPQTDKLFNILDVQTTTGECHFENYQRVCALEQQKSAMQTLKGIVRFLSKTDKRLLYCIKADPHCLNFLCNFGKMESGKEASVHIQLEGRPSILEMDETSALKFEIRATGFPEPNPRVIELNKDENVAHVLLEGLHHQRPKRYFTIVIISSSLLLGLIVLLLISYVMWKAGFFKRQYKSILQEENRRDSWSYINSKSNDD

NS(=O)(=O)c1cc(C2(O)NC(=O)c3ccccc32)ccc1Cl (stereo not given)
58.2%: double positive events [6]
inactive: percent of DMSO control GFP [1] 101% | GFP response vs DMSO [2] 117% | percent response of DMSO control [3] 115% | GFP response vs DMSO [4] 78.7% | GFP response, % of DMSO [5] 89.6% | vesicle binding response [6] 252% | inhibition [7] -16.8% | superoxide response (% of plate) [8] 110% | aptamer binding inhibition [9] -6% | response [10] -3.96% | inhibition [11] -17.4% | response [12] 1.36% | binding (% of control) [13] 105% | efflux inhibition (fraction of control) [14] -0.13 | inhibition [15] 9% | differentiation response [16] 4.09%

O=C(OCC(O)C(O)COC(=O)c1ccccc1)c1ccccc1 (stereo not given)
inactive: percent of DMSO control GFP [1] 102% | GFP response vs DMSO [2] 105% | percent response of DMSO control [3] 105% | GFP response vs DMSO [4] 106% | GFP response, % of DMSO [5] 107% | vesicle binding response [6] 102% | inhibition [7] -10.5% | superoxide response (% of plate) [8] 105% | aptamer binding inhibition [9] -1% | response [10] -4.55% | inhibition [11] 2.63% | response [12] -5% | binding (% of control) [13] 97.7% | efflux inhibition (fraction of control) [14] 0.17 | inhibition [15] 2% | differentiation response [16] -16.3%
58.5%: double positive events [6]

S=C(c1ccc2c(c1)OCO2)N1CCCCC1
62.6%: double positive events [6]
inactive: percent of DMSO control GFP [1] 101% | GFP response vs DMSO [2] 104% | percent response of DMSO control [3] 104% | GFP response vs DMSO [4] 105% | GFP response, % of DMSO [5] 106% | vesicle binding response [6] 176% | inhibition [7] -9.13% | superoxide response (% of plate) [8] 91% | aptamer binding inhibition [9] -2% | response [10] -5.76% | inhibition [11] 34.2% | response [12] -2.91% | binding (% of control) [13] 99.8% | efflux inhibition (fraction of control) [14] 0.19 | inhibition [15] 12% | differentiation response [16] -10.4%

CC1(C)CC(CNCCC(c2ccc(F)cc2)c2ccco2)CCO1 (stereo not given)
inactive: percent of DMSO control GFP [1] 96.1% | GFP response vs DMSO [2] 110% | percent response of DMSO control [3] 106% | GFP response vs DMSO [4] 82.5% | GFP response, % of DMSO [5] 103% | vesicle binding response [6] 272% | inhibition [7] 3.55% | superoxide response (% of plate) [8] 87.8% | aptamer binding inhibition [9] 3% | response [10] 4.87% | inhibition [11] 0.76% | response [12] 5.44% | binding (% of control) [13] 104% | efflux inhibition (fraction of control) [14] 0.12 | inhibition [15] 11% | differentiation response [16] -4.09%
93.3%: double positive events [6]

Cc1ccc2c(c1)C(C)(C)[C@]1(C)NC(=O)CCN21
65.2%: double positive events [6]
inactive: percent of DMSO control GFP [1] 94.2% | GFP response vs DMSO [2] 109% | percent response of DMSO control [3] 92% | GFP response vs DMSO [4] 115% | GFP response, % of DMSO [5] 105% | vesicle binding response [6] 212% | inhibition [7] -25% | superoxide response (% of plate) [8] 99.4% | aptamer binding inhibition [9] 7% | response [10] 29.6% | inhibition [11] -1% | response [12] -1.48% | binding (% of control) [13] 98% | efflux inhibition (fraction of control) [14] -0.28 | inhibition [15] 9% | differentiation response [16] 2.4%

COc1cc(C(=O)N/C(=C\c2cn(C)c3ccccc23)C(=O)NCCCO)cc(OC)c1OC
inactive: percent of DMSO control GFP [1] 102% | GFP response vs DMSO [2] 94.1% | percent response of DMSO control [3] 107% | GFP response vs DMSO [4] 75.2% | GFP response, % of DMSO [5] 88% | vesicle binding response [6] 215% | inhibition [7] 11.9% | superoxide response (% of plate) [8] 99.7% | aptamer binding inhibition [9] 2% | response [10] 5% | inhibition [11] -0.03% | response [12] 11.1% | binding (% of control) [13] 100% | efflux inhibition (fraction of control) [14] 0.3 | inhibition [15] 7% | differentiation response [16] -15.2%
56.3%: double positive events [6]

CC1(C)C(=O)OC(C(=O)c2ccc(Cl)cc2)C(C)(C)C1=O (stereo not given)
66.1%: double positive events [6]
inactive: percent of DMSO control GFP [1] 103% | GFP response vs DMSO [2] 90.9% | percent response of DMSO control [3] 107% | GFP response vs DMSO [4] 97.3% | GFP response, % of DMSO [5] 103% | vesicle binding response [6] 261% | inhibition [7] -11.9% | superoxide response (% of plate) [8] 104% | aptamer binding inhibition [9] 2% | response [10] -5.23% | inhibition [11] -10.6% | response [12] -4.25% | binding (% of control) [13] 99.3% | efflux inhibition (fraction of control) [14] -0.01 | inhibition [15] -4% | differentiation response [16] -4.64%

NC(N)=N/N=C/c1ccc(OS(=O)(=O)c2ccccc2)cc1
inactive: percent of DMSO control GFP [1] 102% | GFP response vs DMSO [2] 101% | percent response of DMSO control [3] 101% | GFP response vs DMSO [4] 90.4% | GFP response, % of DMSO [5] 102% | vesicle binding response [6] 141% | inhibition [7] 17.7% | superoxide response (% of plate) [8] 93.2% | aptamer binding inhibition [9] -12% | response [10] 13.2% | inhibition [11] -0.93% | response [12] -4.93% | binding (% of control) [13] 107% | efflux inhibition (fraction of control) [14] -0.03 | inhibition [15] 11% | differentiation response [16] 4.2%
61.3%: double positive events [6]

CN1C(C(=O)Nc2ccccn2)=C(O)c2sccc2S1(=O)=O
63.2%: double positive events [6]
inactive: percent of DMSO control GFP [1] 102% | GFP response vs DMSO [2] 97.7% | percent response of DMSO control [3] 105% | GFP response vs DMSO [4] 93.7% | GFP response, % of DMSO [5] 102% | vesicle binding response [6] 168% | inhibition [7] -2.43% | superoxide response (% of plate) [8] 113% | aptamer binding inhibition [9] -6% | response [10] 4.21% | inhibition [11] 6.73% | response [12] 4.48% | binding (% of control) [13] 96% | efflux inhibition (fraction of control) [14] 0.035 | inhibition [15] 9% | differentiation response [16] 4.2%

Brc1c(NC2=NCCN2)ccc2nccnc12
inactive: percent of DMSO control GFP [1] 95% | GFP response vs DMSO [2] 105% | percent response of DMSO control [3] 93.9% | GFP response vs DMSO [4] 119% | GFP response, % of DMSO [5] 103% | vesicle binding response [6] 191% | inhibition [7] 6.4% | superoxide response (% of plate) [8] 95.4% | aptamer binding inhibition [9] 3% | response [10] -8.4% | inhibition [11] 10.1% | response [12] 0.44% | binding (% of control) [13] 102% | efflux inhibition (fraction of control) [14] -0.24 | inhibition [15] 1% | differentiation response [16] -12%
56.2%: double positive events [6]
